This note sets out measurements from ChEMBL document CHEMBL2218924, “A broad activity screen in support of a chemogenomic map for kinase signalling research and drug discovery” (Biochem J, 2013).

Test [1] has as its target Tyrosine-protein kinase SYK (Homo sapiens) (UniProt P43405). As to conditions: at 10 µM.
Test [2] has as its target T1, Mitogen-activated protein kinase kinase kinase 7 (Homo sapiens) (UniProt O43318).
T1 sequence (whole entry): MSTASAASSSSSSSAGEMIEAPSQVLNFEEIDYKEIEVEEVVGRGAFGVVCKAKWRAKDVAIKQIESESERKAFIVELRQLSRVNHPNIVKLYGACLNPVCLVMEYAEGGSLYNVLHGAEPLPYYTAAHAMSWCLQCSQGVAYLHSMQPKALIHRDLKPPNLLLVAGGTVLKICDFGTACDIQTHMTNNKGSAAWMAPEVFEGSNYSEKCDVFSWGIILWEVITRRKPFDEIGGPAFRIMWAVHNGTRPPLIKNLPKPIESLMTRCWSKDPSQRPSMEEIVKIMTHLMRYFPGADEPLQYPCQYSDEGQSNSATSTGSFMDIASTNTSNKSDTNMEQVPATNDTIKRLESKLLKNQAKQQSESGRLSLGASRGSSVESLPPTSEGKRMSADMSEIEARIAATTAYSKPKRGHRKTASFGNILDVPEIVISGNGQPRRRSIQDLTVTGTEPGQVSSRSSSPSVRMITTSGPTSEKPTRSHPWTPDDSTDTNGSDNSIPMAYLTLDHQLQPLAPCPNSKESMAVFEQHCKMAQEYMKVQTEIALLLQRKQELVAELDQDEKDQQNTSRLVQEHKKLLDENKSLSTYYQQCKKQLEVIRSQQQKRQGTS
As to conditions: at 1 µM.

Test [3] has as its target T1, Mitogen-activated protein kinase kinase kinase 7 (Homo sapiens). Conditions: at 10 µM.
Test [4] addresses T2, Serine/threonine-protein kinase TAO1 (Homo sapiens) (UniProt Q7L7X3).
T2 sequence (whole entry): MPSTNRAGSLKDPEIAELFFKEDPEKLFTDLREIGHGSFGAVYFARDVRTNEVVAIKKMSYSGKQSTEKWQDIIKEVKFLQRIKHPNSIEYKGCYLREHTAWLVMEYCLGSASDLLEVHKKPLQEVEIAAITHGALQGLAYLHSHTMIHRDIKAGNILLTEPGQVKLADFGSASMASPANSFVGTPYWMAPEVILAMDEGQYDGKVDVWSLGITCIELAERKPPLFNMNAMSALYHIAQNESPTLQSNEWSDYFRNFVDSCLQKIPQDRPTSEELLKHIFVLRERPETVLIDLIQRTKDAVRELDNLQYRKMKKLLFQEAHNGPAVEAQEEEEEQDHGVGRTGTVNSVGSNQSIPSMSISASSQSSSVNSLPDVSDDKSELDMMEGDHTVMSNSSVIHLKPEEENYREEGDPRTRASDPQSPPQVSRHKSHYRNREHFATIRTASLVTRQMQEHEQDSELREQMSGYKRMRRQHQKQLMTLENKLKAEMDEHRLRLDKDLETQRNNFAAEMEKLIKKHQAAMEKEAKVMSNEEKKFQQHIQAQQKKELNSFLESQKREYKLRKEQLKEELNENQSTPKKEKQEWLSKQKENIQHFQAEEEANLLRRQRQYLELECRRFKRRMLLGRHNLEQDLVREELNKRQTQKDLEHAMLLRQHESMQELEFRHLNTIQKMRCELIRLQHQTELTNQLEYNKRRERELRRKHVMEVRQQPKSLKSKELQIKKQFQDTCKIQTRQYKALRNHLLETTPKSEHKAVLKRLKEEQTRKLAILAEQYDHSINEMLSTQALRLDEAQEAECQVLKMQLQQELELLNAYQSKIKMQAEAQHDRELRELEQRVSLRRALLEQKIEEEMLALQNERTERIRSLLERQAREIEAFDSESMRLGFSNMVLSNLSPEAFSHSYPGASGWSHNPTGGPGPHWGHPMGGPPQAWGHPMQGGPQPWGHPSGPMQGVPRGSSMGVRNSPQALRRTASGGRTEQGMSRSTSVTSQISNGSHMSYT
Conditions: at 1 µM.

In test [5] the target is T2, Serine/threonine-protein kinase TAO1 (Homo sapiens). As to conditions: at 10 µM.
For test [6], the target named is T3, Serine/threonine-protein kinase TAO2 (Homo sapiens) (UniProt Q9UL54).
T3 sequence (whole entry): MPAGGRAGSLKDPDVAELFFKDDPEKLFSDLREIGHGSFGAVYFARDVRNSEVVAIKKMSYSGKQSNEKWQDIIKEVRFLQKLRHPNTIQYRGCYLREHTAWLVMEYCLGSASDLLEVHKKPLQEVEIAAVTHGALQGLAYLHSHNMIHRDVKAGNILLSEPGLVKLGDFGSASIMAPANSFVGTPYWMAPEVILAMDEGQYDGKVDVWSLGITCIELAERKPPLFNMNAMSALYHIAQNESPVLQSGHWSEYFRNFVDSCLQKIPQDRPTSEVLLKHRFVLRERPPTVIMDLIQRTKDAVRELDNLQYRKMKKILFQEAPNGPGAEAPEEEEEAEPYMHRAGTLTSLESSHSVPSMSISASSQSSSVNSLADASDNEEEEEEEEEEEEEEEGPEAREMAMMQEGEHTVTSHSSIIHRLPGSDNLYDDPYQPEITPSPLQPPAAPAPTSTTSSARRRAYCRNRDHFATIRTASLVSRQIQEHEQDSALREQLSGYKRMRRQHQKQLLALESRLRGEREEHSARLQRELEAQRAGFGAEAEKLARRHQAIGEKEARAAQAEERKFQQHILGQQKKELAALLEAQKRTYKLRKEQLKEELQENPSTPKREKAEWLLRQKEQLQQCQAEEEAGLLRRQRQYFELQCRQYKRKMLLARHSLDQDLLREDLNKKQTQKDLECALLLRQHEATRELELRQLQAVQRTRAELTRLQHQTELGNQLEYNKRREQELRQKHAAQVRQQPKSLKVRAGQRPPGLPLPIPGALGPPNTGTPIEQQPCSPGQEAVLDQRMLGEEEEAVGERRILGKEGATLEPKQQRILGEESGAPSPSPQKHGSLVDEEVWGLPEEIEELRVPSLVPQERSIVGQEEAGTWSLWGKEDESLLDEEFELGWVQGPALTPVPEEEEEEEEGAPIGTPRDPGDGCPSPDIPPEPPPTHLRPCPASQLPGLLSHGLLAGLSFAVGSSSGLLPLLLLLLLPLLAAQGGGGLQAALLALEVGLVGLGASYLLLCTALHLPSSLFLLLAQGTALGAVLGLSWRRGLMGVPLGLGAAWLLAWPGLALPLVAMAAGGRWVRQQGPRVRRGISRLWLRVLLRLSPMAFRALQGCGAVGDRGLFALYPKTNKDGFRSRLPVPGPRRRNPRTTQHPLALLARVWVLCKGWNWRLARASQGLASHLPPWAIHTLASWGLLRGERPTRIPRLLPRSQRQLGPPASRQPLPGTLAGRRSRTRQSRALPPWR
As to conditions: at 1 µM.

Test [7] deals with T3, Serine/threonine-protein kinase TAO2 (Homo sapiens). Conditions: at 10 µM.
In test [8] the target is T4, Serine/threonine-protein kinase TAO3 (Homo sapiens) (UniProt Q9H2K8).
T4 sequence (whole entry): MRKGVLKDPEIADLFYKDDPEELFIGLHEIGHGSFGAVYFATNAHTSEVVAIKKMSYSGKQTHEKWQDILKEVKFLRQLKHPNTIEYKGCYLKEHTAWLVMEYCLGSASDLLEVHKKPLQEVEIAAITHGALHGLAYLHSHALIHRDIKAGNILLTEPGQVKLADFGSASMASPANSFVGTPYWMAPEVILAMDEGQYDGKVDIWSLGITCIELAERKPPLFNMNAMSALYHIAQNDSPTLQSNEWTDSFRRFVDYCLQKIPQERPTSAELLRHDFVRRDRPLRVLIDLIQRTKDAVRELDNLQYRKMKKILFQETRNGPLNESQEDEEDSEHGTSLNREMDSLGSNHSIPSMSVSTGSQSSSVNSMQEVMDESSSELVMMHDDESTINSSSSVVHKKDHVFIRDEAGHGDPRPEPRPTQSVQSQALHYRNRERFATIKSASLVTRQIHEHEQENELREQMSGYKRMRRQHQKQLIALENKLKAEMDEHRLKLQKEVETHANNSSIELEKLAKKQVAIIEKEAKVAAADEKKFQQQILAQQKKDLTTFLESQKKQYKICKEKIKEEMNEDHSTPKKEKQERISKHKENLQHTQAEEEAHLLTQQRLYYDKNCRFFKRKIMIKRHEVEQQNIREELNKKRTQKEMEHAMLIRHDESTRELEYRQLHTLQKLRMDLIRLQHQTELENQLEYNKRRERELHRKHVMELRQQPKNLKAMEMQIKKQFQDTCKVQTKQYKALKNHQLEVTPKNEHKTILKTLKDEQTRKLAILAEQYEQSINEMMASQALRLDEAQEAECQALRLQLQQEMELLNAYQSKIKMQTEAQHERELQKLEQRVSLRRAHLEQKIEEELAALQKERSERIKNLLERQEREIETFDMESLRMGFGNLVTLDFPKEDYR
As to conditions: at 1 µM.

The target in test [9] is T4, Serine/threonine-protein kinase TAO3 (Homo sapiens). Conditions: at 10 µM.
For test [10], the target named is T5, Serine/threonine-protein kinase TBK1 (Homo sapiens) (UniProt Q9UHD2).
T5 sequence (whole entry): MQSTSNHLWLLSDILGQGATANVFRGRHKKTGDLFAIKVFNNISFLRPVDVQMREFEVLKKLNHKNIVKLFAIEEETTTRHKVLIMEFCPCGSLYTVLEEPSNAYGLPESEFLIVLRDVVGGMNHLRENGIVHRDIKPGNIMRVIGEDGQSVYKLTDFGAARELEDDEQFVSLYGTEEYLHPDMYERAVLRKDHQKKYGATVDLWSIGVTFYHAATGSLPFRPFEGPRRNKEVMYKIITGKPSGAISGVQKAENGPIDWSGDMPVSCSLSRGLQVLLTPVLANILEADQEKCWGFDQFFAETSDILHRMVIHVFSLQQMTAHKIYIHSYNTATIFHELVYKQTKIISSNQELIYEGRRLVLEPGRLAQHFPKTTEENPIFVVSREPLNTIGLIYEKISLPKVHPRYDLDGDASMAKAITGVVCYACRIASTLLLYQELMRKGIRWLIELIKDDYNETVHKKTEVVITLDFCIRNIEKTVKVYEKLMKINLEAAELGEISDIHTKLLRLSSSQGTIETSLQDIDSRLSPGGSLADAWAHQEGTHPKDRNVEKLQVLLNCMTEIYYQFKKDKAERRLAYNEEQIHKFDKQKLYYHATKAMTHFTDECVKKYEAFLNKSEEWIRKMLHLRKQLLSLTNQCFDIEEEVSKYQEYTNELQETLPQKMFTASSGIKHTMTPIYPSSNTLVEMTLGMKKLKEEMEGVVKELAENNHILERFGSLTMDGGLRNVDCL
As to conditions: at 1 µM.

Turning to `N#C/C(=C(\N)Sc1ccc(N)cc1)c1ccccc1C(F)(F)F`, the residual activity in test [1] came out at 78%; in test [2], 101%; in test [3], 85%; in test [4] it was 89%; in [5], 99%; in test [6], 102%. For the same compound, the residual activity in [7] worked out at 104%; in [8] it was 99%; in test [9] it was 91%; in test [10], 31%.
